Bioassay records deposited in PubChem by National Center for Advancing Translational Sciences (NCATS).
SW480 rerep: A quantitative high throughput screen for small molecules that induce DNA re-replication in SW480 colon adenocarcinoma cells; 340,000 tested, 1.8% active; SW480 DNA re-replication, Hoechst DNA content imaging, 48 h; Potency, µM (top dose mostly 46.1 µM), actives largely listed as activators; also: nearly all actives have a fitted effect of over 55% in size
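250 cells/well; 23 nL cpd via pin tool; 48 hr, 37 C, 5% CO2; Hoechst 40 min; imager read of total nuclear intensity, ex 405/em 500-530 nm.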
RORgamma inh: qHTS for inhibitors of ROR gamma transcriptional activity. Nuclear receptor ROR-gamma (Mus musculus), P51450. Drosophila S2 Gal4-RORgamma UAS-luciferase reporter, 20 h. Potency, µM (highest dose often 53.6 µM), most hits filed as inhibitors. 310,000 tested, 5.4% active. AID 2551, 2010; also: nearly all actives have a fitted effect of over 60% in size
Target sequence (P51450 whole entry, looked up, the tested form may be a part): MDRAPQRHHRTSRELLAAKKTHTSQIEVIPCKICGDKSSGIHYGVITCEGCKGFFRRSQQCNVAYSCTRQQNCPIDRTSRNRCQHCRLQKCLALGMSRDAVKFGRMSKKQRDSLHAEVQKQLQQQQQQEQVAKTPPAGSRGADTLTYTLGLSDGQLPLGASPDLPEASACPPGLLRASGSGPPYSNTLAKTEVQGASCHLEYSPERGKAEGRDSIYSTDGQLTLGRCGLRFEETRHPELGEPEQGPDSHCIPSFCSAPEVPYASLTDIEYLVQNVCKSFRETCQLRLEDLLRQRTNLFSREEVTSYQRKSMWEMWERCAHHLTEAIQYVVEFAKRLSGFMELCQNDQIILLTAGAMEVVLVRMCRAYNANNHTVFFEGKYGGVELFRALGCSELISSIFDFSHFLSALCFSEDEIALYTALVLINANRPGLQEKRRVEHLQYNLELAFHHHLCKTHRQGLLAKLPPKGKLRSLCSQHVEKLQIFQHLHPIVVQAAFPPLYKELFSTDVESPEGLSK
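ROR gamma transcriptional activity was tracked as Gal4-UAS luciferase output in stably transfected Drosophila Schneider cells, with compound added 1 hr before 700 uM copper sulfate induction and a 20 hr ambient-temperature incubation.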
KB-V1 MDR tox: qHTS assay for MDR1-selective chemotherapeutics: Primary screen using the drug-selected MDR subline cells KB-V1; Potency, µM (series often up to 46.1 µM), most hits filed as cytotoxic; AID 1347076, 2019; 400,000 tested, 3.4% active; KB-V1 MDR cells viability, CellTiter-Glo, 72 h; also: nearly all actives have a fitted effect of over 60% in size
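In this primary screen, KB-V1 cells overexpressing P-gp are incubated with library compounds (lowest to highest concentration) for 72 h at 37 degrees C before a luminescent ATP viability read.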
KB-3-1 tox: qHTS assay for MDR1-selective chemotherapeutics: Primary screen using the parental adenocarcinoma cell KB-3-1; Potency, µM (doses to about 46.1 µM), actives largely listed as cytotoxic; AID 1347075, 2019; 400,000 tested, 1.4% active; KB-3-1 viability, CellTiter-Glo ATP luminescence, 72 h; also: nearly all actives have a fitted effect of over 60% in size
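KB-3-1 cells, DMEM (no phenol red) + 10% FBS; compound by pin transfer, 72 h, 37 °C. Readout: CellTiter-Glo luminescence after 10 min. Data normalized, curve-fitted.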
VP16 counter: VP16 counterscreen qHTS for inhibitors of ROR gamma transcriptional activity; Potency, µM (highest dose often 53.6 µM), most hits filed as inhibitors; Drosophila S2 Gal4-VP16 UAS-luciferase, luminescence, 20 h; 310,000 tested, 3.5% active;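 also: Gal4-VP16 expression switched on by copper sulfate through the metallothionein promoter; nearly all actives have a fitted effect of over 50% in size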
MCF10A rereplic: A quantitative high throughput screen for small molecules that induce DNA re-replication in MCF 10a normal breast cells; MCF 10A DNA re-replication, Hoechst nuclear intensity, 48 h; Potency, µM (titrated, usually from 46.1 µM), usual class: activators; 350,000 tested, 2.9% active; also: nearly all actives have a fitted effect of over 50% in size
Large screens that a line does not name were inactive. Shown are actives, neighbours in structure and some others; about 10% of the full set was active somewhere. Calls follow the shape of the dose curve; as a rule, active = well fitted curve in the direction sought with a large enough effect; inconclusive = small, poorly fitted or top-dose-only effect, or another doubt; inactive = no such curve, though single readings can be large; an effect the other way counts as inactive or inconclusive.

COc1ccc(C2C(=O)N(C3CCCCC3)CC(=O)N2C2CCCCC2)cc1 (centres undefined)	none
O=C(Cc1cccs1)NCc1ccc(F)cc1	none
c1ccc(-n2nnnc2-c2cccc3ccccc23)cc1	SW480 rerep 5.8µM, MCF10A rereplic 23µM (no result: RORgamma inh, KB-V1 MDR tox, KB-3-1 tox, VP16 counter)
Cc1cc2n(n1)SC(Nc1cc(Cl)ccc1Cl)N2 (centres undefined)	SW480 rerep inconclusive, RORgamma inh 0.5µM, KB-3-1 tox inconclusive, VP16 counter 0.56µM
CCc1ccc(NC(=O)C(NS(=O)(=O)c2cccs2)C(C)C)cc1 (centres undefined)	none (no result: SW480 rerep, RORgamma inh, VP16 counter, MCF10A rereplic)
CC1(C)CC2CC(C)(CN2C(=O)c2cc(-c3ccc(O)cc3)on2)C1 (centres undefined)	MCF10A rereplic inconclusive
CCn1c(/C=C/c2ccccc2)nc2ccccc21	SW480 rerep inconclusive, RORgamma inh 16µM, KB-V1 MDR tox inconclusive, VP16 counter inconclusive, MCF10A rereplic inconclusive
CC(C)[C@H](NC(=O)[C@H](CCC(N)=O)NC(=O)CNC(=O)[C@@H]1CCCN1C(=O)[C@H](Cc1ccc(O)cc1)NC(=O)CN)C(=O)O	none (no result: SW480 rerep, KB-V1 MDR tox, KB-3-1 tox, MCF10A rereplic)
Cc1ccc(NC(=O)[C@H](Cc2c[nH]c3ccccc23)NC(=O)[C@@H]2Cc3ccccc3CN2)c(C)c1	KB-V1 MDR tox inconclusive, KB-3-1 tox 1.8µM, MCF10A rereplic inconclusive
CCc1ccc(CNC(=O)c2cccc(-n3cnc4cccnc43)c2C)cc1	none (no result: SW480 rerep, RORgamma inh, VP16 counter, MCF10A rereplic)
Cc1oc(-c2cccc(Cl)c2)nc1Cn1c(SCc2ccccc2F)nc2ccncc21	none (no result: SW480 rerep, RORgamma inh, VP16 counter, MCF10A rereplic)
COc1cc(/C=N/NC(=O)c2ccc(COc3cc(C)ccc3C(C)C)cc2)cc(OC)c1O	RORgamma inh inconclusive, KB-V1 MDR tox inconclusive, KB-3-1 tox inconclusive, VP16 counter 16µM, MCF10A rereplic inconclusive
CN1CCN(CCCNC(=O)c2cnn(-c3ccc(F)cc3)c2-n2cccc2)CC1	none (no result: SW480 rerep, RORgamma inh, VP16 counter, MCF10A rereplic)
CCCCCc1ccc2cc(C#N)ccc2n1	none (no result: SW480 rerep, RORgamma inh, VP16 counter, MCF10A rereplic)
CCCC12CN3CC(C)(CN(C1)C3c1ccc(CC)cc1)C2=O (centres undefined)	none (no result: SW480 rerep, RORgamma inh, VP16 counter, MCF10A rereplic)
CC1CN(S(=O)(=O)c2cc(C(=O)N(C)Cc3cccs3)ccc2Cl)CC(C)O1 (centres undefined)	KB-V1 MDR tox 10.3µM (no result: RORgamma inh, VP16 counter)
CCC(=O)c1ccc(OCCn2cnc3ccccc32)cc1	KB-V1 MDR tox 21µM
COCCNc1nc2c(c(=O)n(C)c(=O)n2C)n1Cc1cccc(C(F)(F)F)c1	KB-3-1 tox inconclusive, VP16 counter 3.2µM
O=C(O)[C@@H](O)[C@@H](O)[C@@H](O)[C@@H](O)C(=O)O (tested in a mixture with another compound)	none (no result: SW480 rerep, KB-V1 MDR tox, KB-3-1 tox, MCF10A rereplic)
C=CCNC(=O)/C(C#N)=C/c1c(N2CC(C)OC(C)C2)nc2ccccn2c1=O (centres undefined)	SW480 rerep 16µM, MCF10A rereplic inconclusive
COc1ccc(N2CCN(Cc3nc(N)nc(Nc4ccc(C)c(Cl)c4)n3)CC2)cc1	SW480 rerep inconclusive, RORgamma inh inconclusive, KB-V1 MDR tox 5.2µM, VP16 counter inconclusive, MCF10A rereplic inconclusive
Cc1ccc(C2=NN(S(C)(=O)=O)C(c3cccs3)C2)cc1 (centres undefined)	KB-V1 MDR tox inconclusive, VP16 counter inconclusive
N#Cc1c(NC(=O)c2ccccc2)sc2c1CCC2	SW480 rerep 10µM, KB-V1 MDR tox 4.6µM, KB-3-1 tox 16µM, MCF10A rereplic inconclusive
Cc1cc2c([nH]c3ccccc32)c2c1OC(C)(C)C=C2	SW480 rerep inconclusive, MCF10A rereplic inconclusive
CCCOc1ccccc1-c1nc(SCC(=O)c2ccccc2)n[nH]1	none (no result: SW480 rerep, RORgamma inh, VP16 counter, MCF10A rereplic)
